Active and inactive are the calls of the source.
Assays:
[1] = test system: Human papillomavirus type 1a protein E7 (residues 44-93); experiment: small molecules binding HPV E7 44-93 – biochemical, small-molecule microarray, residues 44-93, 635 nm fluorescence, primary screen (AID 1108); settings: fluorescence 635 nm, higher = more signal;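 note: E7 fragment applied at 1 µg/mL in TBST for 1 h at 4 C; score combines spot fluorescence with its signal to noise ratio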
[2] = hepatitis C replication reporter changes, two-sided – Huh7 cells, luciferase reporter, HCV replication inhibitor project, primary screen (AID 1109); settings: Huh7 HCV replicon luciferase reporter, 48 h; higher = more signal;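 note: huh7 hepatoma cells harbouring a luciferase neomycin HCV replicon reporter; luciferase luminescence as measure of HCV replicon replication; test concentration not given here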
[3] = biological target: Left-right determination factor 2 (Homo sapiens) (UniProt O00292); experiment: small molecules binding LEFTY2 protein – biochemical, small-molecule microarray, 635 nm fluorescence scan, primary screen (AID 1110); settings: higher = more signal
Chain of Left-right determination factor 2 (Homo sapiens) (O00292 whole entry, looked up): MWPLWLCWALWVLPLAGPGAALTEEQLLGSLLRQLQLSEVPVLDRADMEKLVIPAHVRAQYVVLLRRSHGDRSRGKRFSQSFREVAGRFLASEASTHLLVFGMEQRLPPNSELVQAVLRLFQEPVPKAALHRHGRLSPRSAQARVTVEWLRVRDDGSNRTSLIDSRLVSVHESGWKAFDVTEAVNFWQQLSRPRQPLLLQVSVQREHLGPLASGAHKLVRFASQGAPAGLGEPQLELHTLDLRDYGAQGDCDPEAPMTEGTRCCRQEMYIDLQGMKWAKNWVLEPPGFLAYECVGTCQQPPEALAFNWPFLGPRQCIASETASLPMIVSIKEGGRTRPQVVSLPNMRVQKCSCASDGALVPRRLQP

[4] = biological target: Calmodulin-1 (Homo sapiens) (UniProt P0DP23); experiment: small molecules binding calmodulin-1 with EGTA – biochemical, small-molecule microarray, Cy5-labelled CALM1, profiling panel (AID 1111); settings: Cy5-CALM1 binding fluorescence, higher = more signal;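 note: labelled calmodulin applied in Tris saline Tween buffer holding calcium plus EGTA and DTT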
[5] = biological target: Calmodulin-1 (Homo sapiens) (UniProt P0DP23); experiment: small molecules binding Ca-loaded calmodulin-1 – biochemical, small-molecule microarray, Cy5-labelled CALM1, plus calcium, artefact control for SMM control-protein annotation, profiling panel (AID 1112); settings: Cy5-CALM1 binding fluorescence, higher = more signal;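 note: score merges spot fluorescence with signal to noise from triplicate slides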
[6] = probe aWnt5a binding to arrayed compounds – biochemical, biotinylated probe, 635/667 nm fluorescence, primary screen (AID 1113); settings: small-molecule microarray, higher = more signal;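 note: score merges 667 nm fluorescence intensity with signal-to-noise per printed feature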
[7] = probe aShh binding to arrayed compounds – biochemical, biotinylated probe, 635/667 nm fluorescence, primary screen (AID 1114); settings: small-molecule microarray, higher = more signal;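 note: probe is biotin-labelled aShh protein from a stem cell growth factor screen; measures binding of labelled protein to compounds printed on the slide; score merges feature fluorescence at 667 nm with signal-to-noise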
[8] = probe aNog binding to arrayed compounds – biochemical, biotinylated probe, 635/667 nm fluorescence, primary screen (AID 1115); settings: small-molecule microarray, higher = more signal;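 note: probe is biotinylated aNog protein used at 0.15 µg/mL for 1 h at 4 C; z-score combines 667 nm fluorescence of each spot with its signal to noise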
[9] = biological target: Torsin-1A-interacting protein 1 (Homo sapiens) (UniProt Q5JTV8); experiment: compound microarray binding of lysate hLAP1 – cell lysate, small-molecule microarray, COS7 lysate, 635/667 nm fluorescence, primary screen (AID 1116); settings: 635 nm fluorescence, higher = more signal
Chain of Torsin-1A-interacting protein 1 (Homo sapiens) (Q5JTV8 whole entry, looked up): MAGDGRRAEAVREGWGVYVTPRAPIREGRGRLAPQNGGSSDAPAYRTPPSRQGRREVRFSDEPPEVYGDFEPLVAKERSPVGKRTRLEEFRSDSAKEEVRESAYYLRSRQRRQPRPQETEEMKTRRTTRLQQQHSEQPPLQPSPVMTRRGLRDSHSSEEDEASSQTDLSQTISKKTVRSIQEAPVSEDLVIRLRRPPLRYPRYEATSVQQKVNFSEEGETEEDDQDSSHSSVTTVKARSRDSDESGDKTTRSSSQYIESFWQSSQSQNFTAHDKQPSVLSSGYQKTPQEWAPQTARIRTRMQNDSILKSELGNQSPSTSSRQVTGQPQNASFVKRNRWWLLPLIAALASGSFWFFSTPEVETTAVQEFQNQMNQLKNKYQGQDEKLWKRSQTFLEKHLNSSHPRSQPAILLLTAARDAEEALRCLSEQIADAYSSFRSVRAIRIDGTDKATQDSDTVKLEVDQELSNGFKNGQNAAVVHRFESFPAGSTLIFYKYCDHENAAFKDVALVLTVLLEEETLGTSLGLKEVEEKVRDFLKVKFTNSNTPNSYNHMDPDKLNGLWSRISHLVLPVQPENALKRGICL

[10] = biological target: Alpha-bungarotoxin (Bungarus multicinctus) (UniProt P60615); experiment: compounds binding labelled alpha-BTX control protein – biochemical, small-molecule microarray, Alexa647 label, 635/667 nm fluorescence, artefact control for SMM control protein annotation, profiling panel (AID 1117); settings: alpha-BTX-A647 binding fluorescence, higher = more signal
Chain of Alpha-bungarotoxin (Bungarus multicinctus) (P60615 whole entry, looked up): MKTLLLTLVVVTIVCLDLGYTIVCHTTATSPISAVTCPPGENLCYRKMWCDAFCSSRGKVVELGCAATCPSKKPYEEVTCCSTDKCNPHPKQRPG

[11] = biological target: Albumin (Bos taurus) (UniProt P02769); experiment: compounds binding labelled BSA control protein – biochemical, small-molecule microarray, Alexa647 label, 635/667 nm fluorescence, artefact control for SMM control protein annotation, profiling panel (AID 1118); settings: BSA-A647 binding, fluorescence 635 nm, higher = more signal;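 note: score merges 667 nm emission intensity and signal-to-noise per printed compound spot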
Chain of Albumin (Bos taurus) (P02769 whole entry, looked up): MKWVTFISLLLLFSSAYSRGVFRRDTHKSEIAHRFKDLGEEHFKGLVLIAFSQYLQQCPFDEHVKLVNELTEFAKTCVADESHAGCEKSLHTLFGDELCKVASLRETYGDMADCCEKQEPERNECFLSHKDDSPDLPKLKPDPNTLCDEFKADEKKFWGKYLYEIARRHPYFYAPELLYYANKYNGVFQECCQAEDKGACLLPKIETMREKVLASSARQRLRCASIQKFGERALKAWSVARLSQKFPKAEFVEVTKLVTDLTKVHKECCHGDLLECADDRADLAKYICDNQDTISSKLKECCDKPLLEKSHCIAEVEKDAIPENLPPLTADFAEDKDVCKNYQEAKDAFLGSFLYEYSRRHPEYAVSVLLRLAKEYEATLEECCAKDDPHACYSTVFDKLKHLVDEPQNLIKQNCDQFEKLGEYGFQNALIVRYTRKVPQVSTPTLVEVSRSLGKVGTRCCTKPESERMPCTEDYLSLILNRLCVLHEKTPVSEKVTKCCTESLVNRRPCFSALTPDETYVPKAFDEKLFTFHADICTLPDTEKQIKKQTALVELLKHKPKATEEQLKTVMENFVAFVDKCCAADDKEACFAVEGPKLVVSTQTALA

[12] = probe aXIP binding to arrayed compounds – biochemical, NeuroSMM set, 635/667 nm fluorescence, primary screen (AID 1119); settings: small-molecule microarray, higher = more signal, called active from +8 up or from −8 down;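 note: probe is the protein aXip251-270 applied at 1 µg/mL to compound-printed slides; binding of probe to printed compounds measured as 667 nm fluorescence plus signal to noise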
[13] = probe aNOTCH3 binding on compound microarray – biochemical, small-molecule microarray, 635/667 nm fluorescence, primary screen (AID 1120); settings: higher = more signal;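 note: probe is a biotin-tagged antibody raised against NOTCH3 rather than NOTCH3 protein; score merges spot fluorescence near 667 nm with spot signal to noise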
[14] = probe aNOTCH2 binding on compound microarray – biochemical, small-molecule microarray, 635/667 nm fluorescence, primary screen (AID 1121); settings: higher = more signal;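 note: score merges feature fluorescence read at 667 nm with its signal to noise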
[15] = biological target: Carbonic anhydrase 2 (Homo sapiens) (UniProt P00918); experiment: compounds binding carbonic anhydrase 2 – biochemical, small-molecule microarray, Alexa647-labelled CAII, profiling panel (AID 1122); settings: CAII-A647 binding fluorescence, higher = more signal
[16] = COS7 lysate on small-molecule microarray, probe aHis, 635 nm (AID 1123); settings: COS7 cell lysate, fluorescence, higher = more signal;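 note: z-score combines 667nm fluorescence intensity with signal-to-noise per printed compound spot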
[17] = probe aLAP1 signal on lysate-treated microarray – cell lysate, small-molecule microarray, COS7 lysate, primary screen (AID 1124); settings: probe aLAP1, fluorescence, higher = more signal;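 note: lysate comes from COS7 cells expressing LAP1 and is applied at 0.3 µg/mL; score merges spot fluorescence near 667 nm with signal-to-noise over triplicate slides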
[18] = test system: Sam68 (KHDRBS1); experiment: compounds binding KHDRBS1 protein – biochemical, small-molecule microarray, 635 nm fluorescence, primary screen (AID 1125); settings: higher = more signal;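 note: score merges 667 nm channel intensity with signal to noise over triplicate slides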
[19] = test system: Chordin-like protein 2 (CHRDL2); experiment: compounds binding chordin-like 2 – biochemical, small-molecule microarray, 635 nm fluorescence, primary screen (AID 1126); settings: fluorescence 635 nm, higher = more signal;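 note: printed compound slides probed with Chrdl2 protein at 4 µg/mL for 1 h at 4 C; score merges 667 nm emission intensity with signal to noise over three replicate slides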
[20] = biological target: Concanavalin-A (Canavalia ensiformis) (UniProt P02866); experiment: compounds binding concanavalin A lectin – biochemical, small-molecule microarray, Alexa647 label, 635 nm, artefact control for SMM control protein annotation, primary screen (AID 1127); settings: ConA-A647 binding fluorescence, higher = more signal;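 note: z combines 667 nm emission intensity with signal-to-noise across three replicate slides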
Chain of Concanavalin-A (Canavalia ensiformis) (P02866 whole entry, looked up): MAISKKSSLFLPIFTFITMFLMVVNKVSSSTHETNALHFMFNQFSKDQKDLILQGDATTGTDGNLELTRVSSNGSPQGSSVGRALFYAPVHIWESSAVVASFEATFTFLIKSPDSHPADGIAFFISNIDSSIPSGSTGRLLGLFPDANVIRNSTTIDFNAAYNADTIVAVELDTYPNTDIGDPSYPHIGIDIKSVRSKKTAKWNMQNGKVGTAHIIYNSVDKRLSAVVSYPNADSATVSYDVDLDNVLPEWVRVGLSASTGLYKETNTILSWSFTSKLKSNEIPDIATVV

| SMILES | composite z-score [1] | z-score [2] | composite z-score [3] | composite z-score [4] | composite z-score [5] | composite z-score [6] | composite z-score [7] | composite z-score [8] | composite z-score [9] | composite z-score [10] | composite z-score [11] | composite Z-score [12] | composite z-score [13] | composite z-score [14] | composite z-score [15] | composite z-score [16] | composite z-score [17] | composite z-score [18] | composite z-score [19] | composite z-score [20] |
| --- | --- | --- | --- | --- | --- | --- | --- | --- | --- | --- | --- | --- | --- | --- | --- | --- | --- | --- | --- | --- |
| CC(C)C[C@@H]1NC(=O)[C@H]2C[C@@H](C(=O)NCCCCCNC(=O)CS)[C@@H](c3ccc(O)cc3)N2C1=O | 1.46 | -0.28 | 0.679 | 1.03 | -0.568 | 0.23 | 0.203 | -0.324 | 0.602 | 1.54 | -0.796 | 0.0136 (inactive) | -0.171 | -0.144 | 0.414 | 2.08 | 0.873 | 1.31 | 0.795 | 0.885 |
| COc1ccc(NC(=O)O[C@H]2[C@H](OC(=O)Nc3ccc4c(c3)OCO4)[C@H](OC(=O)Nc3ccc4c(c3)OCO4)[C@@H](OC)O[C@@H]2CO)cc1 | 1.08 | 0.0346 | -0.0444 | 0.888 | -0.958 | -0.0643 | 0.0469 | -0.147 | 0.94 | 0.425 | -0.0357 | -0.102 (inactive) | 0.037 | -0.117 | 0.609 | 1.36 | 1.16 | 1.26 | 0.0872 | 1.02 |
| COc1ccc([Si](C)(C)[C@H]2[C@H](CCO)O[C@@]3(C(=O)N(Cc4ccccc4)c4ccc(N(C=O)c5ccccc5)cc43)[C@@H]2C)cc1 | 1.21 | -4.6 | 0.274 | 1.1 | 0.444 | -0.0512 | -0.0769 | -0.352 | 0.431 | 0.0701 | 0.717 | -0.328 (inactive) | 0.0576 | -0.0984 | 0.189 | 0.929 | 0.0964 | 0.936 | -0.0384 | 1.02 |
| COC(=O)C1=CC(CCCO)=CC(c2ccc(CN3CCCC3)cc2)N(Cc2sc3ccccc3c2Cl)C=C1C(=O)OC (stereo not given) | 1.34 | -0.574 | 1.17 | 2.96 | 1.22 | 0.0625 | 0.661 | 2.08 | 3.75 | 3.77 | 1.05 | 3.3 (inactive) | 0.734 | 0.157 | 0.788 | 2.95 | 0.926 | 1.3 | 0.153 | 1.21 |
| CC(C)C[C@@H]1NC(=O)[C@@H]2C[C@H](C(=O)NCCCC[N+](C)(C)C)[C@H](c3ccc(O)cc3)N2C1=O | 0.39 | -0.996 | 1.05 | -0.928 | -0.768 | 0.0031 | 0.199 | 0.114 | 1.24 | 0.789 | -0.857 | 0.541 (inactive) | -0.0866 | -0.153 | 0.705 | 0.83 | 0.678 | 1.09 | 1.37 | 1.02 |
| COCCOC(=O)N1C(=O)[C@@]2(c3cc(C#CC4(O)CCCCCC4)ccc31)[C@H](c1ccccc1OCCO)N1[C@H](c3ccccc3)[C@H](c3ccccc3)OC(=O)[C@H]1[C@@H]2C(=O)N1CCCCCCC1 | 1.06 | -2.28 | 0.502 | 1.67 | 1.46 | 0.355 | 0.661 | 2.71 | 3.51 | 1.49 | 0.187 | 0.961 (inactive) | 1.07 | 0.513 | 0.497 | 2.16 | 0.364 | 1.29 | 0.905 | 0.992 |
| O=C(NCCO)C1=C[C@H](Oc2ccccc2I)[C@@H](O)[C@H](NCc2ccc(F)cc2)C1 | -0.938 | -3.66 | 0.949 | -0.815 | -2.87 | -0.237 | -0.262 | -0.0542 | 5.01 | -0.89 | -1.89 | -0.48 (inactive) | -0.161 | -0.14 | -0.934 | -0.809 | 1 | -0.285 | -0.0242 | -1.83 |
| CN(C)CCCCNC(=O)[C@H]1C[C@H]2C(=O)NCC(=O)N2[C@H]1c1cccc(OCCO)c1 | -0.433 | 0.195 | -0.443 | 0.0097 | 0.706 | -0.0685 | -0.285 | -0.437 | 0.668 | -0.115 | -0.539 | 0.0388 (inactive) | -0.179 | -0.146 | 0.655 | 0.0949 | -0.235 | -0.705 | 0.281 | -0.408 |
| C=C(/C(=C/C[C@@H](OC(C)=O)c1ccccc1OCCO)c1cc(C(=O)OC)ccc1OC)C(C)C | 0.326 | -1.69 | -0.0061 | 0.543 | -0.692 | -0.0643 | -0.304 | 0.051 | 0.385 | -0.598 | 0.344 | 0.231 (inactive) | 0.217 | -0.0548 | 0.697 | 0.335 | -0.394 | 0.373 | -0.134 | 1.02 |
| CCCCC(=C=CC[C@@H](O)c1ccc(OCCO)cc1)C[C@@H](O)c1ccccn1 | -0.0715 | -1.49 | 0.288 | 0.421 | 0.0751 | -0.0685 | 0.0611 | 0.157 | 0.642 | 0.0829 | 0.681 | 0.111 (inactive) | 0.0557 | -0.0785 | 0.326 | -0.0207 | 0.209 | 1.15 | 0.102 | 0.223 |
| C=C(CCCC)C(=O)CC[C@H](OC(=O)c1cccnc1)c1ccc(CO)o1 | 1.07 | -1.26 | 1.16 | 0.223 | -0.183 | -0.0462 | 0.191 | -0.116 | 0.706 | 0.542 | 0.133 | 0.0385 (inactive) | 0.19 | -0.0323 | 0.555 | 1.07 | 1.06 | 1.3 | 0.608 | 1.1 |

Reference: PubChem BioAssay
